This assay deals with Voltage-dependent N-type calcium channel subunit alpha-1B (Homo sapiens) (UniProt Q00975). As to the kind of experiment: inhibitors of Mint1-CaV2.2 protein interaction, biochemical, HTRF (AID 2073). Particulars: at 20 µM, stronger effect = higher value. In general terms: In TR-FRET formats the signal depends on donor and acceptor labels being close together.
The mark [1] stands for this setting: measured here: average of repeat tests.

The whole screen tested about 290,000 compounds, of which about 570 (0.2%) were called active. About 1% were inconclusive and are not listed. Rule as the data show it: active = inhibition mostly above about 51% (no sharp cut-off); inconclusive = no clear call, values can overlap the other calls; inactive = mostly below about 53%. The sample as a whole holds a higher share of actives than the screen did.

Broadly, the inhibition is the change of the read-out against control, counted positive when it falls.

Voltage-dependent N-type calcium channel subunit alpha-1B (Homo sapiens), sequence (Q00975 whole entry, looked up): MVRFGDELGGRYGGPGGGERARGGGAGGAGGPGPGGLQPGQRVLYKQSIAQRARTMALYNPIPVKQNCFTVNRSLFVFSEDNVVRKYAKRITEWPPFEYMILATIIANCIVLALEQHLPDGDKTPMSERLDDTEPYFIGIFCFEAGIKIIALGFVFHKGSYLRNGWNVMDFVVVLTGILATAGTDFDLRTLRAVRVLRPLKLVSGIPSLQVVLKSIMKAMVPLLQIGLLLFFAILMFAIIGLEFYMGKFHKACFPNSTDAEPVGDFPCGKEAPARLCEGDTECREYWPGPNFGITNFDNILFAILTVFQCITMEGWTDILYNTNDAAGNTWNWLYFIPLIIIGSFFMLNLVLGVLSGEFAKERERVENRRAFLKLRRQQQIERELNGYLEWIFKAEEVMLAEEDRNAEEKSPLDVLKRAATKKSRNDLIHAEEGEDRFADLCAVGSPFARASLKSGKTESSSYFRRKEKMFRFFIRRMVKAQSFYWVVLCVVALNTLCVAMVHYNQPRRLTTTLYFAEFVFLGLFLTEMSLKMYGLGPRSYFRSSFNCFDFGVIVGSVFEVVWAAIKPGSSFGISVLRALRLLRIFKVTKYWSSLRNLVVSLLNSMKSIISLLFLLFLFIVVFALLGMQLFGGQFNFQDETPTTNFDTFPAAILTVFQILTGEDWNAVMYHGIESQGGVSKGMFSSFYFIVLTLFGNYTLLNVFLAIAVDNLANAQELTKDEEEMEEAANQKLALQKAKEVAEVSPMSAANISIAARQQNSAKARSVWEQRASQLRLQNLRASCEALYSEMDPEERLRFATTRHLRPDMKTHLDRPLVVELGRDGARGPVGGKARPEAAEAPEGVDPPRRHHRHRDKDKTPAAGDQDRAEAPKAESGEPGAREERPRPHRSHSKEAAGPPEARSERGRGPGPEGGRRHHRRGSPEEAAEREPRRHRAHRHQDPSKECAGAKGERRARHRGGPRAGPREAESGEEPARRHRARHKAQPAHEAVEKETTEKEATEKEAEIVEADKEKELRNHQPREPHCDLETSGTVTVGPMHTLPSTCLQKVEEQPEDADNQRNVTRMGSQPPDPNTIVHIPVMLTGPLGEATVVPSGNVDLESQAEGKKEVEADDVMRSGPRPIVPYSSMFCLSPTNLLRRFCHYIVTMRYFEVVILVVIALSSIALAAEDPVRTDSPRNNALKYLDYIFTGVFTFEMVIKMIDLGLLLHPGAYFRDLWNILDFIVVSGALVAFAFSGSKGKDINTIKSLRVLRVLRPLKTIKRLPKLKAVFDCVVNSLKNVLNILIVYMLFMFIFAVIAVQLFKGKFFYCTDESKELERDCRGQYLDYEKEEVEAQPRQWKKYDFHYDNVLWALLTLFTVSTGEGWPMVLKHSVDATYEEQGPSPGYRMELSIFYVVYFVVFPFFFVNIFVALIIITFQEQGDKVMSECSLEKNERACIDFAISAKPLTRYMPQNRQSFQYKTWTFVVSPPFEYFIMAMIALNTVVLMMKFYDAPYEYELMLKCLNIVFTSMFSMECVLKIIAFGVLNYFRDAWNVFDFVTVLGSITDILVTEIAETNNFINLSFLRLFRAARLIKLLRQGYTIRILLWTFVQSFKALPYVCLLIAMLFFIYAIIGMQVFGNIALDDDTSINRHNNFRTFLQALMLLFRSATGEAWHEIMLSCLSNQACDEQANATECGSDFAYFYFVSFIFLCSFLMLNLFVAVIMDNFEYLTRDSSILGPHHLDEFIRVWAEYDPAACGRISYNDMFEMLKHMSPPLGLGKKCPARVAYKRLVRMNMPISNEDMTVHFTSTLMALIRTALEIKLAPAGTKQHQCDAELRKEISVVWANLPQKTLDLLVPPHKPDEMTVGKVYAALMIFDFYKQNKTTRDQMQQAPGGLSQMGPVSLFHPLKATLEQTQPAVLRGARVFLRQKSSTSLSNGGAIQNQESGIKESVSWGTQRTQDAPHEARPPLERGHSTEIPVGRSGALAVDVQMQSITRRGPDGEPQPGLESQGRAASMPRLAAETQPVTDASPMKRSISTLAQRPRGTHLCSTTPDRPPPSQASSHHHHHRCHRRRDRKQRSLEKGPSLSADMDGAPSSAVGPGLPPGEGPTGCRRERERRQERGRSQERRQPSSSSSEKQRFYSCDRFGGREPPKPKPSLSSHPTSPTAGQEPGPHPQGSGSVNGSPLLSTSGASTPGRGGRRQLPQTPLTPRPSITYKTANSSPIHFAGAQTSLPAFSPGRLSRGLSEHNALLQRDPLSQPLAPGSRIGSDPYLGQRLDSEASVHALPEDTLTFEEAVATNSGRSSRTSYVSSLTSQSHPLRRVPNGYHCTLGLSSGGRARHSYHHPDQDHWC

Consider `Cn1nc(-c2ccccc2)cc1NC(=O)Nc1ccc(F)cc1`, for which the inhibition was -0.7% (inactive).
Same read-out and setting: for `CCCN(CCC)CCCNC(=O)C1CCN(S(=O)(=O)c2cccc3nsnc23)CC1` the value was -0.6% (inactive); for `O=C1C2C3C=CC(C3)C2C(=O)N1c1n[nH]c(-c2ccccc2)n1` (stereo unspecified), 11% (inactive).
Same read-out and setting: for `COC(=O)c1c(C)oc(C)c1S(=O)(=O)N(Cc1ccccc1)C(C)C` the value was -16.1% (inactive); for `O=C(O)C1CCC(N2C(=O)c3c(Cl)c(Cl)c(Cl)c(Cl)c3C2=O)CC1` (stereo unspecified), 81.3% (active); for `O=C(N/N=C/c1ccc([N+](=O)[O-])o1)c1cc(-c2ccc(-c3ccccc3)cc2)nc2ccccc12`, 59.1% (active).
As for `Cc1cccc(OCC(=O)N/N=C/C=C/c2ccco2)c1`, the inhibition was 59.6% (inactive). For the same compound, the inhibition under setting [1] amounted to 16%.
In the same order, the values of `COc1ccc(/C=N/NC(=O)c2ccc(CN3C(=O)c4cccc5cccc3c45)cc2)cc1O` are 71.7% (inactive) and 39.7%.
Take `CCOc1ccccc1N1CSC2=C(C#N)C(c3c(OC)ccc4ccccc34)CC(=O)N2C1` (stereo unspecified): the inhibition is 72.9% (inactive). Besides, the inhibition under setting [1] came out at 9.7%.
Consider `Cc1c(Cl)cccc1NS(=O)(=O)c1ccc2c(c1)C1C=CCC1C(c1ccc(C(=O)O)cc1)N2` (stereo unspecified), for which the inhibition is 61% (inactive). The inhibition under setting [1] was 29.1%.
On to `COC(=O)CCC(NC(=O)c1cc(-c2ccc3c(c2)OCCO3)oc1C)C(=O)OC` (stereo unspecified), for which the inhibition was 61.5% (active).
Still for that read-out and setting: for `CCOC(=O)C1=C(Cc2ccc(C)cc2)C(=O)c2ccccc2C1=O` the value was 36% (inactive).
The same measure, in the same setting: for `O=C(N/N=C/c1ccoc1)c1cc(O)cc(O)c1` the value was 18.3% (inactive); for `C=C(C)CSc1[nH]c(=O)cc(C)c1C#N`, 1.3% (inactive); for `Nc1nc(O)c(N=Nc2ccc(S(N)(=O)=O)cc2)c(=O)[nH]1`, 50% (active).
Still for that read-out and setting: for `Cc1cc(OCC(O)CN2CCCC2)ccc1C(C)C` (stereo unspecified) the value was -5.6% (inactive).
Take `COc1ccc(-c2nnc(SCC(=O)NC(=O)NCc3ccccc3)o2)cc1`: the inhibition was 55.3% (active).
Same read-out and setting: for `Cc1cc(-c2csc(NC(=O)c3ccc(C#N)cc3)n2)c(C)n1Cc1ccccc1` the value was 31.3% (inactive); for `CCCOc1cccc(C(=O)O)c1`, -5.1% (inactive).
On to `CNC(=S)/N=C(/Nc1ccccc1)c1ccccc1`, for which the inhibition is 59.9% (active).
`N#CC1=C(N)SC(N)=C(C#N)C1c1ccc([N+](=O)[O-])cc1`: the inhibition is 68.2% (inactive). Moreover, the inhibition under setting [1] is 5%.
For `COc1cccc(-c2nc(NCc3cccnc3)c3ccccc3n2)c1O`, the inhibition was 14.2% (inactive).
On the same count and under the same terms, for `Nc1ccc2nc(-c3cccc(-c4nc5ccc(N)cc5[nH]4)c3)[nH]c2c1` the value was 46.7% (inactive); for `CCCc1cc(=O)[nH]c(SCC(=O)N2CCC(C)CC2)n1`, 12% (inactive); for `CC(C)CCN1C(Nc2ccccc2)=NC[C@@H]1C`, 2.7% (inactive).
The same measure, in the same setting: for `O=C(Nc1ccc2nc(-c3ccco3)c(-c3ccco3)nc2c1)N1CCN(c2ccccn2)CC1` the value was 84.9% (active); for `CCC(C(=O)N1CCOCC1)n1nc(C)c2sc3ccccc3c2c1=O` (stereo unspecified), 12.1% (inactive); for `COc1ccc(-n2c(C)c(C(=O)O)c3cc(OC)c4ccccc4c32)cc1`, 13.1% (inactive).
The same measure, in the same setting: for `O=S(=O)(Nc1ccncc1)c1cc(Cl)c(Cl)cc1Cl` the value was 12.2% (inactive); for `C=CCN1C(=O)c2cccc3c(N4CCCCC4)ccc(c23)C1=O`, 53.2% (active).
For `Oc1c(C=Nc2ccccc2)sc(=S)n1Cc1ccccc1`, the inhibition was -4.9% (inactive).
Same read-out and setting: for `CCOC(=O)c1sc2nc3c(SCC(=O)O)cc(C(=O)c4ccccc4O)cn3c(=O)c2c1C` the value was 53.3% (active).
As for `O=C(/C=C/c1ccco1)Nc1nc(-c2ccccn2)cs1`, the inhibition is 54.1% (active).
Regarding `COC(=O)C1=C(C)N(CCCC(=O)O)C(=O)NC1c1ccc(-c2ccccc2)cc1` (stereo unspecified), the inhibition is -4.2% (inactive).
On the same count and under the same terms, for `CCOC(=O)c1sc(NC(=O)CN2C(=O)NC3(CC(C)CC(C)(C)C3)C2=O)c(C(=O)OCC)c1C` (stereo unspecified) the value was 13.6% (inactive); for `Cc1ccc(NC(=S)c2ccccc2)cc1`, -6.4% (inactive); for `CCN1C(=O)/C(=C/C=C2/Sc3ccc4ccccc4c3N2CCO)SC1=S`, 74.6% (active).
`Cc1ccc(OCC(=O)N/N=C/C=C/c2ccco2)cc1`: the inhibition is 53.6% (inactive). The inhibition under setting [1] came to 27.1%.
As for `COc1ccc(Br)cc1C1CC(=O)N2CN(C)CSC2=C1C#N` (stereo unspecified), the inhibition was 87.7% (inactive). In addition, under setting [1], the inhibition was determined as 25.1%.
On to `O=C(NC1CCC(O)CC1)c1cc(-c2ccco2)nc2ccccc12` (stereo unspecified), for which the inhibition was 51.2% (active). Besides, under setting [1], the inhibition worked out at 50.3%.
In the same order, the values of `CCc1ccccc1N1CSC2=C(C#N)C(c3cc(OC)c(OC)cc3OC)CC(=O)N2C1` (stereo unspecified) are 75.6% (inactive) and 34.5%.
With `Nc1cc(Cl)ccc1C(=O)OCC(=O)N1CCOCC1`, the inhibition is 7.5% (inactive).
On the same count and under the same terms, for `O=c1oc2c(CN3CCN(CCO)CC3)c(O)ccc2cc1-c1ccccn1` the value was 30.4% (inactive).
The same measure, in the same setting: for `CN(C(=O)CC1C(=O)NCCN1Cc1ccccc1F)C1CCOCC1` (stereo unspecified) the value was 16.3% (inactive); for `CCOC(=O)/C(C#N)=C/c1cccc(F)c1`, 15.3% (inactive).
On the same count and under the same terms, for `CCn1ncc(-c2ccnc3cc(C(=O)O)nn23)c1C` the value was 67.9% (active); for `O=C(/C=C/c1ccco1)NCC1COc2ccccc2O1` (stereo unspecified), 11% (inactive); for `Cc1c(NC(=O)C2(C)CCCCC2)c(=O)n(-c2ccccc2)n1C`, -0.1% (inactive).
With `Cc1nn(Cc2noc(C(=O)NCCc3ccccn3)n2)c(C)c1Br`, the inhibition was 7.3% (inactive).
Regarding `O=C(Cn1c(-c2ccco2)nc2ccccc21)N1CCCCC1`, the inhibition is -14.9% (inactive).
Still for that read-out and setting: for `O=C(O)C(O)c1ccco1` (stereo unspecified) the value was 65.3% (active); for `COC(=O)c1sccc1NC(=O)c1ccc(C(C)C)cc1`, 1% (inactive).
As for `COc1ccc(N2C(=O)c3cc4ccccc4cc3C2=O)cc1`, the inhibition is 4.4% (inactive).
The same measure, in the same setting: for `Cc1ccc(C(=O)N/C(=C\c2ccc(-c3cccc([N+](=O)[O-])c3)o2)C(=O)NCCCN2CCOCC2)cc1` the value was -1.4% (inactive); for `Cc1c(C(=O)/C=C/c2cccs2)oc2ccc(F)cc12`, -6.1% (inactive).
Take `NC(=O)c1cc(N2C(=O)C=CC2=O)ccc1Cl`: the inhibition was 47% (inactive).
On to `Cc1cccc(N=C2NC(=O)/C(=C/C=C/c3ccco3)S2)c1`, for which the inhibition is 57.2% (inactive). For the same compound, the inhibition under setting [1] came out at 31.3%.
On to `O=C1CNC(=O)/C1=C/c1ccccc1`, for which the inhibition is 7.3% (inactive).
For the compound `Cc1nnc(NC(=O)Nc2cccc(Cl)c2)s1`, the inhibition is -1.9% (inactive).
Still for that read-out and setting: for `O=C(COC(=O)CCC(=O)c1cccs1)NCc1cccs1` the value was -3.4% (inactive).
`COc1ccc(NS(=O)(=O)c2ccc3c(c2)[C@H]2C=CC[C@H]2[C@@H](c2ccc(C(=O)O)cc2)N3)cc1`: the inhibition is 20.2% (inactive).
The same measure, in the same setting: for `CSc1nc(-c2ccc(C)cc2)[nH]c1S(=O)(=O)c1ccccc1` the value was -18.4% (inactive).
On the same count and under the same terms, for `Cc1ccc2nc(NC(=O)CN3CCOCC3)sc2c1` the value was -0.6% (inactive); for `COc1cc(/C=C/c2ccc3c(Br)cc(Br)c(O)c3n2)ccc1O`, 56.6% (active).
Same read-out and setting: for `Cc1ccc(C(=O)NCCc2nnc3ccc(NCc4ccc5c(c4)OCO5)nn23)cc1` the value was -1.4% (inactive); for `Cc1ccc2cc(CN(C(=O)c3cccs3)c3ccccc3)c(=O)[nH]c2c1`, 4.6% (inactive).
Take `COc1ccc(OC)c(C2CC(=O)N3CN(c4ccccc4F)CSC3=C2C#N)c1` (stereo unspecified): the inhibition was 29.3% (inactive).
Still for that read-out and setting: for `COc1ccc(/C=C2\SC(N3CCCCC3)=NC2=O)cc1` the value was 3.8% (inactive).
Still for that read-out and setting: for `N#Cc1c(Nc2ccccc2)c(/C=N/NCCO)c[nH]c1=O` the value was -20.2% (inactive); for `Cc1ccc(S(=O)(=O)c2cnc3cc(C)nn3c2N)cc1`, 9.4% (inactive); for `COc1cc(OC)c(C2CC(=O)N3CN(c4ccccc4C)CSC3=C2C#N)cc1OC` (stereo unspecified), 73.1% (active).
Consider `CC(C)CC(NC(=O)c1ccccc1)C(=O)N/N=C/c1ccco1` (stereo unspecified), for which the inhibition was 3.7% (inactive).
On the same count and under the same terms, for `O=C(NCc1ccco1)c1cccn2c(=O)c3cc4ccccc4cc3nc12` the value was 54.4% (active); for `O=C(O)CC(C(=O)O)N1C(=O)/C(=C/C=C/c2ccco2)SC1=S` (stereo unspecified), 27.4% (inactive); for `O=C(/C=C\c1ccco1)Nc1nc(-c2ccccc2)cs1`, 0% (inactive).
On the same count and under the same terms, for `O=S(=O)(c1ccc(-c2csc(Nc3ccc(Br)cc3)n2)cc1)N1CCCC1` the value was -7.1% (inactive); for `COC(=O)C1=C(N)Oc2c(oc(CO)cc2=O)C1c1ccccc1F` (stereo unspecified), 0.2% (inactive); for `O=C(O)C1CCC(N2C(=O)C3CCCCC3C2=O)CC1` (stereo unspecified), -2.9% (inactive).
The same measure, in the same setting: for `COCCCNC(=O)c1cc2c(-c3ccc(Cl)cc3)nn(C)c2s1` the value was 13% (inactive); for `CCOc1ccc(N(CC(=O)NCc2ccco2)S(C)(=O)=O)cc1`, 13.2% (inactive).
`C=CCn1c(=NC(=O)c2cc(Cl)sc2Cl)sc2cc(S(N)(=O)=O)ccc21`: the inhibition was 27.4% (inactive).
As to `CCCCOc1ccc(Cl)cc1CSc1nnc(C)n1N`, the inhibition is -4.8% (inactive).
Take `COc1ccc2nc3ccccc3nc2c1`: the inhibition was 23.5% (inactive).
On the same count and under the same terms, for `CCOC(=O)C1CCCN(C(=O)c2ccc3nc(-c4ccc(OC)c(OC)c4)c(-c4ccc(OC)c(OC)c4)nc3c2)C1` (stereo unspecified) the value was 10.2% (inactive); for `Cc1cccc(C(=O)O)c1NC(=O)Cc1cccc2ccccc12`, 9.3% (inactive); for `Cc1ccc(Nc2nc(-c3c(C)nc4ncccn34)cs2)cc1`, 7.5% (inactive).
On the same count and under the same terms, for `COc1cc(Cl)c(C)cc1NC(=O)c1ccc2c(SCC(=O)O)c3c(nc2c1)CCCC3` the value was 53.2% (active); for `Cc1ccc(S(=O)(=O)n2c(=O)oc3ccccc32)cc1`, -5.8% (inactive).
Same read-out and setting: for `O=C(Nc1nnc(C2CC2)s1)C1CC(=O)N(c2ccc3c(c2)OCCO3)C1` (stereo unspecified) the value was 12.6% (inactive).
For `COc1ccc(N2C(=O)NC(=O)C2=O)cc1`, the inhibition was -3.9% (inactive).
The same measure, in the same setting: for `Oc1c(Br)cc(/C=N/n2c(-c3ccccc3)n[nH]c2=S)c(O)c1Br` the value was -12.3% (inactive).
